# Test system: RARa:RXR (NR concentration 270 nM, RXRa partner concentration 90 nM)
# Test: PBM binding z-score (relative to random genomic background probes); higher = stronger binding; sequences stand for … in GC…GCGATTGACAGCGTAGAATGAAGG
# Outline: (§1)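 Random background probes are the reference for binding z-scores. These scores derive from regression-normalized fluorescence on custom Agilent 4×180K protein-binding microarrays incubated 1 h with ligand-free nuclear receptor dimers. Binding was detected with antibodies against each partner (one per run).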
row,Sequence,PBM binding z-score
1,CGTACAGGGTCAGCTAGGCCAGAGTAGGGACGGC,3.32
2,ACCGAAAGGTCGAGGTGAGTATAGAGAAAGGGAA,3
3,AATATTAGTTGACTTAGGGCAACCGATACGACGC,0.751
4,ACTAGCAGGCCAAGGGTCACTCCAGATTAGTCCG,3.79
5,ATCTCTAGGTAACAAAGTTCAGTGAATGCCGAAC,1.61
6,TCTAGCAGGCCAGAGGGTCACTTAAGAGGTACGG,2.27
7,TCTTGTAGATCATTAGAGGTTAAGAAAGTGCGCT,1.89
8,GCTAGTAGTTGAAAGGGCAACCGAATGATTCTCG,1.47
9,GCTCGGAGGACAAGGGCAGAGCTTTGTCCGTAGA,-0.516
10,AGAATGAGGTTAAGATCATGGAAACAGAATACAT,1.79
11,AGTAGCAGGCCAAGTTTGGGTCACTCAAACAAAG,1.64
12,TCGAGTAGGTTACCAATGGGGCATTAAGCTTTCT,0.0202
13,CCAACTAGGTCACGAAAGGTCAAAGTCGAATGAC,7.39
14,AGAATGAGGTTACCAAAGATCAGGGAAACGCTTG,2.16
15,ATCGAAAGGACGTGAGGTGAGTATACAGAAAGGC,0.0924
16,TCTAGTTGGACACGGAGGTCACACACGACGGGTA,4.39
17,CTACCAAGGTGAACAAGGTCATTGATTACTATTC,4.44
18,CGAACTAGGTCATTGACAGGACAGTGAGTAGTAA,2.09
19,TCTTGTAGATCAACAGGAGGTTATGAAAGATCGA,0.694
20,ACTTACGGGTCATCGAGGTTATAGCACGCGTATA,4.92

row,Sequence,PBM binding z-score
1,GCTATCAGTTGAAAGGGCAACCGAATGATTCTCG,1.25
2,CGAACGAGGGCATGAGTTGATAGCGAATGCCGAT,0.351
3,TAGCCTAGGTCATGCGGGCCAGAATAGTGTCGGC,2.58
4,GCTAGTTGGTCAGTAAAAGGTCACAAACCGGTCG,5.58
5,CCTAGTTGGTCAAGGGCACACACGCTATAGGTAC,0.731
6,ACAGACGGGTGAGTGAAGGTAACTCAGCTGGACG,0.0341
7,CCTATTAGTTGACCATAAGGGCAACCTAAGCTCG,1.49
8,GGAACGAGGGCAAGTTGATACCAGAGTTTGATGG,0.537
9,CCTTACAGGTCACTCCAGGTTATAGCATCGGAGT,3.71
10,TTACCAAGGTGAAGGTTGTTGATCCCTCTGTAGA,0.887
11,TCAGATAGGTAAACAGGTGAAAGTCCGTAAGTTA,1.05
12,AGAATGAGGTTGAGATCAGGGAAACAGAATACAT,0.681
13,TCTCGGAGGACACGAAGGTCACAGCTTTCCAGAG,3.8
14,TCTCGGAGGACACGAAGGTCAGATCTTTCCAGAG,2.16
15,AGAACGAGGGCACGCGGAGTTGATAGCAGAGTAG,1.12
16,CCTCAGAGGACAGAAGGTCAGAGCTGTCCGCTTT,2.01
17,TCTCGGAGGACACGAAGGTTAGAGCTTTCCAGAG,0.0543
18,CGTTCAAGGTCAGAGAGGTCAGTGAATGCCGAGT,5.57
19,CTTGCTAGGTCATGGTCAGCTAATCTACAGTATG,2.48
20,CCTTACGGGTCTCGAGGTTATAGCACGACGAGCG,0.806

# Test system: RARa homodimer (NR concentration 270 nM)
# Test: as above
# Outline: as §1
row,Sequence,PBM binding z-score
1,CGTACAGGGTCAGCTAGGCCAGAGTAGGGACGGC,-0.147
2,ACCGAAAGGTCGAGGTGAGTATAGAGAAAGGGAA,0.981
3,AATATTAGTTGACTTAGGGCAACCGATACGACGC,1.92
4,ACTAGCAGGCCAAGGGTCACTCCAGATTAGTCCG,0.278
5,ATCTCTAGGTAACAAAGTTCAGTGAATGCCGAAC,0.834
6,TCTAGCAGGCCAGAGGGTCACTTAAGAGGTACGG,-0.441
7,TCTTGTAGATCATTAGAGGTTAAGAAAGTGCGCT,0.575
8,GCTAGTAGTTGAAAGGGCAACCGAATGATTCTCG,-1.01
9,GCTCGGAGGACAAGGGCAGAGCTTTGTCCGTAGA,-1.17
10,AGAATGAGGTTAAGATCATGGAAACAGAATACAT,0.586
11,AGTAGCAGGCCAAGTTTGGGTCACTCAAACAAAG,-0.486
12,TCGAGTAGGTTACCAATGGGGCATTAAGCTTTCT,-1.28
13,CCAACTAGGTCACGAAAGGTCAAAGTCGAATGAC,3.62
14,AGAATGAGGTTACCAAAGATCAGGGAAACGCTTG,-0.326
15,ATCGAAAGGACGTGAGGTGAGTATACAGAAAGGC,0.0832
16,TCTAGTTGGACACGGAGGTCACACACGACGGGTA,1.25
17,CTACCAAGGTGAACAAGGTCATTGATTACTATTC,1.19
18,CGAACTAGGTCATTGACAGGACAGTGAGTAGTAA,0.277
19,TCTTGTAGATCAACAGGAGGTTATGAAAGATCGA,-0.449
20,ACTTACGGGTCATCGAGGTTATAGCACGCGTATA,1.11

row,Sequence,PBM binding z-score
1,GCTATCAGTTGAAAGGGCAACCGAATGATTCTCG,-0.381
2,CGAACGAGGGCATGAGTTGATAGCGAATGCCGAT,-0.349
3,TAGCCTAGGTCATGCGGGCCAGAATAGTGTCGGC,-0.8
4,GCTAGTTGGTCAGTAAAAGGTCACAAACCGGTCG,1.91
5,CCTAGTTGGTCAAGGGCACACACGCTATAGGTAC,1.05
6,ACAGACGGGTGAGTGAAGGTAACTCAGCTGGACG,-0.176
7,CCTATTAGTTGACCATAAGGGCAACCTAAGCTCG,2.27
8,GGAACGAGGGCAAGTTGATACCAGAGTTTGATGG,0.0477
9,CCTTACAGGTCACTCCAGGTTATAGCATCGGAGT,1.13
10,TTACCAAGGTGAAGGTTGTTGATCCCTCTGTAGA,-0.403
11,TCAGATAGGTAAACAGGTGAAAGTCCGTAAGTTA,1.15
12,AGAATGAGGTTGAGATCAGGGAAACAGAATACAT,0.16
13,TCTCGGAGGACACGAAGGTCACAGCTTTCCAGAG,0.474
14,TCTCGGAGGACACGAAGGTCAGATCTTTCCAGAG,0.52
15,AGAACGAGGGCACGCGGAGTTGATAGCAGAGTAG,-0.653
16,CCTCAGAGGACAGAAGGTCAGAGCTGTCCGCTTT,0.177
17,TCTCGGAGGACACGAAGGTTAGAGCTTTCCAGAG,-1.13
18,CGTTCAAGGTCAGAGAGGTCAGTGAATGCCGAGT,2.45
19,CTTGCTAGGTCATGGTCAGCTAATCTACAGTATG,0.17
20,CCTTACGGGTCTCGAGGTTATAGCACGACGAGCG,-0.452
